Test results reported in PubChem BioAssay (NCI).
This is part of a sample that, as a whole, favours compounds with a hit. Of some 83,000 tested, about 20% had one in any assay.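 Testing used 96-well plates and a 48-hour single-concentration exposure. Example: -40 means 40% of the starting cells died.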 A number with no mark means an inactive call. The source made the active and inactive calls. How the source made its calls: active means growth percent below 10; inactive means the rest.

Key:
Assay in all cases: NCI-60 one-dose screen, 48 h (100 = growth as untreated, 0 = no growth, -100 = all killed)
Conditions in all cases: 10 µM unless noted
[1] = tested on: HCT-15 colon
[2] = tested on: HT29 colon
[3] = tested on: SNB-75 CNS
[4] = tested on: SNB-19 CNS
[5] = tested on: U251 CNS
[6] = tested on: PC-3 prostate
[7] = tested on: SK-MEL-5 melanoma
[8] = tested on: UACC-62 melanoma
[9] = tested on: LOX IMVI melanoma
[10] = tested on: SK-MEL-28 melanoma

SMILES	growth [1]	growth [2]	growth [3]	growth [4]	growth [5]	growth [6]	growth [7]	growth [8]	growth [9]	growth [10]
CCCSc1nc(Nc2ccc(/C(C)=N\NC(N)=S)cc2)c(C#N)c(-c2ccccc2)n1	66%	60.3%	141%	83.1%	73.1%	79.9%	80.2%	97.1%	46.1%	84.6%
N#Cc1cccc(CN2CCC3=C(C2)C(=O)N(Cc2ccc(Cl)cc2)C2=NCCN23)c1	17.3%	30.8%	60.9%	23.7%	23.3%	24.1%	13.1%	29.9%	47.5%	48.3%
COc1cc(OC)c(/C=C/S(=O)(=O)Cc2ccc(OC)c(NC(=O)CCC(=O)NO)c2)c(OC)c1	8.57% (active)	3.2% (active)	31.6%	23%	14.6%	28.7%	-31.6% (active)	13.8%	10.4%	60%
N#Cc1ccccc1Cn1c2nc(=N)c3ccccc3c-2nc2ccccc21	41.5%	15.4%	93.8%	65.8%	70.4%	56.8%	32.5%	56.5%	51.1%	90.2%
CN1CCN(Cc2ccc(NC(=O)c3cncc(C#Cc4cnc5ccc(OCC(C)(C)O)nn45)c3)cc2C(F)(F)F)CC1	-39.2% (active)	-22.7% (active)	-46.1% (active)	-8.47% (active)	-59.3% (active)	2.2% (active)	-91.8% (active)	-41.1% (active)	-91% (active)	-38.9% (active)
C[C@@H]1C[C@H]2C(=O)O[C@@H](C)C(NC(=O)[C@H](Cc3cc(F)cc(F)c3)NC(=O)Nc3ccc(Cl)cc3F)C(=O)N3CCC[C@H]3C(=O)N3CCCC[C@H]3C(=O)N[C@@H](CO)C(=O)N2C1 (stereo not given in full)	13.2%	35.3%	30.8%	28.1%	30%	15.5%	-2.76% (active)	29.5%	29.5%	43.9%
O=C(Nc1ccc(F)c(F)c1)c1cc(-c2ccc(F)cc2F)ccc1O	2.24% (active)	88.6%	-0.285% (active)	12.5%	11.4%	8.32% (active)	-79.9% (active)	-18.3% (active)	2.89% (active)	20%
Cc1cc(C)n(C(=O)c2sc(=S)n(-c3ccccc3)c2N=Nc2c(N)n[nH]c2N)n1	108%	103%	109%	105%	104%	98.7%	103%	98.2%	101%	106%
CCOC(=O)C1=NNC(c2ccc(Cl)cc2)C1C(=O)N1C(=S)NC(=O)C1CC(C)C (stereo not given)	105%	116%	100%	98.3%	105%	96.8%	106%	94.2%	103%	103%
COc1cc(/C=C2\C(=O)Nc3ccccc32)ccc1OCc1ccc(Cl)cc1	93.9%	109%	104%	97.1%	107%	94.8%	103%	87.6%	99.8%	92.9%
Cc1cccc2c3c(sc12)C(c1ccc(F)cc1)C(C#N)=C(/N=C/c1ccc(Cl)cc1)O3 (stereo not given)	3.92% (active)	-28.5% (active)	29.5%	26.4%	4.91% (active)	13.6%	5.84% (active)	18%	9.59% (active)	62.2%
N#Cc1c(Nc2ccccc2)nn2c(-c3ccc([N+](=O)[O-])cc3)ccnc12	99.3%	103%	102%	100%	99.8%	103%	88.6%	93.3%	93.7%	100%
COc1cc(Nc2c(C#N)cnn3cc(-c4cnn(CC(C)(C)O)c4)cc23)ccc1Cl	29.9%	54.3%	55.5%	88.1%	67.2%	62.4%	65.3%	46%	31%	86%
COc1ccc(N2CCN(C3=C(Cl)C(=O)C(C)=C(C)C3=O)CC2)cc1	110%	120%	107%	99.1%	100%	92.3%	97.6%	88.5%	91.4%	118%
NC(N)=Nc1ccc(Oc2cccc(Nc3ccc(Cl)c(C(F)(F)F)c3)c2)cn1	-63.5% (active)	-39.2% (active)	20.3%	-77% (active)	-82.2% (active)	-89.4% (active)	26.7%	-78.3% (active)	-83.8% (active)	-28.6% (active)
N/C(=N\C(N)=N\c1nc2ccccc2s1)c1cccc(F)c1	94.6% [5 µM]	111% [5 µM]	89.2% [5 µM]	96% [5 µM]	94.1% [5 µM]	75.5% [5 µM]	98.2% [5 µM]	89.1% [5 µM]	83.2% [5 µM]	108% [5 µM]
CC(=O)C1=C(C)NC(NNC(N)=S)=NC1c1ccccc1 (stereo not given)	105%	109%	41.1%	98.8%	106%	99.9%	96.7%	93.3%	88.2%	98.1%
CC(=O)c1cc(C(=O)N2c3ccccc3Sc3ccccc32)n2ccc3ccccc3c12	29.2%	14.8%	34.6%	49.1%	37.8%	37.6%	37.3%	21.4%	41.4%	62.7%
NC(N)=Nc1ccc(Oc2cccc(NC(N)=Nc3ccc(Cl)c(C(F)(F)F)c3)c2)cc1	84.3%	46.7%	65%	13.9%	23%	6.36% (active)	42%	47.8%	-26.5% (active)	70%
O=C(O)c1cn(C2CC2)c2cc(N3CCN(C(=O)CN4C(=O)CSC4=O)CC3)c(F)cc2c1=O	112%	112%	45.3%	100%	115%	91.2%	102%	91%	102%	101%
CNc1ncc2cc(-c3ccc(-c4ncccc4F)cc3Cl)c(=O)n(CC3OCC(N)CO3)c2n1 (stereo not given)	87.5%	48.1%	24%	69%	51.8%	81.9%	82.6%	78.6%	32.3%	92.9%
N#Cc1c(-c2cccs2)cc(-c2cnccn2)nc1SCC(=O)Nc1ccc(Br)cc1	82.9%	90.9%	50.6%	69.4%	83%	86.9%	91.1%	78.9%	53.3%	89.7%
CC1=N[C@@H]2CN(C(=O)OC(C)(C)C)C[C@@H]2n2c1cc1ccccc1c2=O	104%	106%	91.7%	105%	106%	92%	99.1%	97.9%	98.2%	115%
O=C(/C=C/c1ccc(F)cc1)c1ccc(O)cc1	73.5%	93.2%	95.3%	91.4%	66.7%	95.4%	94%	88%	63.3%	109%
CC(C)c1ccc(NCc2cn(-c3ccc(C(=O)O)cc3)nc2-c2cc(C(F)(F)F)cc(C(F)(F)F)c2)cc1	73.7%	80.9%	89%	83.8%	86.2%	70.4%	96%	81.9%	91.9%	93.3%
O=C1CC(=O)N2CSCN(C(c3ccccc3)c3nc4ncncc4[nH]3)C2=N1 (stereo not given)	100%	106%	99.8%	93.8%	97.9%	98%	105%	97%	108%	117%
